Data on 176 sequences can be found in paper PMC4242493, “Sequence specificity incompletely defines the genome-wide occupancy of Myc”.

The full ranking holds about 33,000 sequences; the median of “normalized occupancy” is about 0.075, and the highest 2% start at about 0.095. Shown is part of a subset that was picked to be rich in the highest values.

For the assay, the target named is MaxL homodimer (Homo sapiens, UniProt P61244 1-160). The assay is described as follows: universal protein-binding microarray (PBM); PBS-based mixture, 10 nM His-tagged protein dimer, 2% milk, 200 ng/uL BSA, 50 ng/uL salmon testes DNA, 0.02% TX-100; detection with Alexa 488 anti-His antibody;; high values mean tight binding. The note with it: protein: recombinant; tags: C-terminal His-tag (pET21a); chain copies: 2; dsDNA, one strand shown. The procedure, abridged: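 Each 8-mer received a fluorescence intensity from GenePix 4400A scans of Agilent 4 x 44 K 'all 10-mer' universal arrays. Those arrays had been incubated with His-tagged protein dimer at 10 nM, and the bound protein was marked with a fluorophore-conjugated anti-His antibody at 10 ng/μL. Binding occupancy is the intensity scaled to that of the highest-ranked sequence word.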
Chain of MaxL homodimer (P61244 whole entry): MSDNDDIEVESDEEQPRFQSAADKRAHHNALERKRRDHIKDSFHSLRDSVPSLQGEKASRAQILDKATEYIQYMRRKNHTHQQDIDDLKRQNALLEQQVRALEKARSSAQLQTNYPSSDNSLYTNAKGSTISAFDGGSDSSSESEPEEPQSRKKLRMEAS
Regarding ACCCACGA, the binding signal turned out to be 0.0913 normalized occupancy.

In the case of AACGCGGC, the binding signal worked out at 0.0757 normalized occupancy.

In the case of ACCATATG, the binding signal was 0.118 normalized occupancy.

Take AGTGCGCC: the binding signal worked out at 0.0735 normalized occupancy.

As for AAGAATTG, the binding signal was 0.0747 normalized occupancy.

Turning to ACATAGAA, the binding signal is 0.0839 normalized occupancy.

With GCATGATA, the binding signal turned out to be 0.0994 normalized occupancy.

As to GTAGTAAA, the binding signal was 0.0757 normalized occupancy.

For GTGTGTGA, the binding signal amounted to 0.0839 normalized occupancy.

For CGACGCGA, the binding signal came out at 0.0735 normalized occupancy.

Turning to CGATGTGC, the binding signal amounted to 0.0807 normalized occupancy.

On to ATGACTAC, for which the binding signal turned out to be 0.0811 normalized occupancy.

Regarding ACCACGTA, the binding signal is 0.0816 normalized occupancy.

Regarding ATGTGCGG, the binding signal was determined as 0.104 normalized occupancy.

On to ATGACGCG, for which the binding signal came to 0.0781 normalized occupancy.

As for TAATTGCA, the binding signal stood at 0.0767 normalized occupancy.

As to ACGCACGA, the binding signal is 0.091 normalized occupancy.

Consider AACGCTAC, for which the binding signal came out at 0.0825 normalized occupancy.

As for CCCACGCA, the binding signal came out at 0.0903 normalized occupancy.

On to ACACGAGG, for which the binding signal was 0.144 normalized occupancy.

Take AACAGGTC: the binding signal amounted to 0.0733 normalized occupancy.

As to CATGTGCG, the binding signal turned out to be 0.181 normalized occupancy.

As for AACAATAC, the binding signal was 0.076 normalized occupancy.

For ACATGAAC, the binding signal was 0.0866 normalized occupancy.

As to AATTAGTG, the binding signal stood at 0.0813 normalized occupancy.

CAATTCTA: the binding signal is 0.0752 normalized occupancy.

Consider GTTTGGAA, for which the binding signal came to 0.0754 normalized occupancy.

Consider CTGCAGCA, for which the binding signal is 0.0755 normalized occupancy.

Consider ATTATGAC, for which the binding signal came to 0.0798 normalized occupancy.

Turning to CATTTTAC, the binding signal came to 0.0853 normalized occupancy.

In the case of AGCATGCT, the binding signal worked out at 0.134 normalized occupancy.

For the sequence AGCTGCCA, the binding signal came out at 0.0736 normalized occupancy.

Consider CCCGTGCG, for which the binding signal was found to be 0.0872 normalized occupancy.

Consider AGAGCGTA, for which the binding signal was found to be 0.0758 normalized occupancy.

AGCGTTCA: the binding signal was found to be 0.0757 normalized occupancy.

As for GAATGCGC, the binding signal was 0.075 normalized occupancy.

In the case of AAGCACGG, the binding signal amounted to 0.0779 normalized occupancy.

As to ATGTCTCG, the binding signal is 0.0802 normalized occupancy.

ACCCACAT: the binding signal came to 0.0932 normalized occupancy.

Consider AGCACATA, for which the binding signal is 0.0807 normalized occupancy.

As for CATGACCA, the binding signal was 0.0957 normalized occupancy.

Take CGACATGA: the binding signal is 0.0858 normalized occupancy.

Regarding ATACAAGG, the binding signal came to 0.0755 normalized occupancy.

As to ACATGCCG, the binding signal worked out at 0.103 normalized occupancy.

As for ATATCTCC, the binding signal amounted to 0.0807 normalized occupancy.

Take CCTCGCCG: the binding signal was found to be 0.0725 normalized occupancy.

For CCATGTCG, the binding signal came to 0.0843 normalized occupancy.

With ACATGCAG, the binding signal worked out at 0.097 normalized occupancy.

On to CCCACGTC, for which the binding signal was 0.0804 normalized occupancy.

Consider AAGAAGGC, for which the binding signal amounted to 0.0751 normalized occupancy.

For the sequence ATACGTGA, the binding signal was determined as 0.081 normalized occupancy.

Turning to GTTTCCTA, the binding signal is 0.0787 normalized occupancy.

Turning to CGTGGTCA, the binding signal is 0.102 normalized occupancy.

On to CCGTGACC, for which the binding signal stood at 0.075 normalized occupancy.

As for CAAACGTA, the binding signal amounted to 0.0729 normalized occupancy.

As to AACACGTA, the binding signal amounted to 0.083 normalized occupancy.

CCGCTAAG: the binding signal turned out to be 0.0719 normalized occupancy.

With GGATGCTA, the binding signal was determined as 0.0763 normalized occupancy.

Take TCTTCGCA: the binding signal was 0.0796 normalized occupancy.

Turning to ACACATCA, the binding signal was found to be 0.0839 normalized occupancy.

For ACACGTGT, the binding signal was 0.545 normalized occupancy.

Regarding AGACATGC, the binding signal came out at 0.102 normalized occupancy.

Take AAGAAGGA: the binding signal worked out at 0.0794 normalized occupancy.

Take ATTCATAA: the binding signal turned out to be 0.0836 normalized occupancy.

As for GTCGCTGA, the binding signal was 0.0755 normalized occupancy.

For AAAATCTC, the binding signal is 0.0762 normalized occupancy.

With ATGTGGTG, the binding signal stood at 0.0894 normalized occupancy.

Regarding GCGTGCCA, the binding signal was found to be 0.09 normalized occupancy.

With AGTGTCAT, the binding signal is 0.0822 normalized occupancy.

Consider CGAGCGCA, for which the binding signal worked out at 0.0729 normalized occupancy.

In the case of CACACATG, the binding signal turned out to be 0.136 normalized occupancy.

For AATCACGT, the binding signal turned out to be 0.099 normalized occupancy.

Regarding ATGTGGCG, the binding signal was 0.0879 normalized occupancy.

For the sequence AAGTGAAG, the binding signal was 0.076 normalized occupancy.

AGGCTTTA: the binding signal is 0.0758 normalized occupancy.

Take GAACACAC: the binding signal is 0.0767 normalized occupancy.

In the case of ATGCCACA, the binding signal stood at 0.0905 normalized occupancy.

With AGGTGTCG, the binding signal worked out at 0.0793 normalized occupancy.

ACGCCGCT: the binding signal came to 0.0763 normalized occupancy.

Take CACGCATG: the binding signal amounted to 0.121 normalized occupancy.

As to GTAGTTGA, the binding signal amounted to 0.0738 normalized occupancy.

CTTGCGTA: the binding signal stood at 0.0773 normalized occupancy.

As to AGGTGGTA, the binding signal worked out at 0.0821 normalized occupancy.

On to GCATATGA, for which the binding signal was found to be 0.0934 normalized occupancy.

For GGGCATGA, the binding signal turned out to be 0.087 normalized occupancy.

Take AATTTTTG: the binding signal is 0.0733 normalized occupancy.

GACGGTCA: the binding signal came to 0.0718 normalized occupancy.

Take AGGTGCTC: the binding signal was 0.0817 normalized occupancy.

Turning to ATAACATG, the binding signal came out at 0.0981 normalized occupancy.

For the sequence CCACGACG, the binding signal turned out to be 0.0811 normalized occupancy.

For the sequence ACATGGGC, the binding signal is 0.0848 normalized occupancy.

Turning to CCTGCATC, the binding signal is 0.0807 normalized occupancy.

As for ACGTGCAA, the binding signal worked out at 0.098 normalized occupancy.

For the sequence CACGCGTC, the binding signal came to 0.119 normalized occupancy.

On to ACGTGTCA, for which the binding signal was 0.0923 normalized occupancy.

Regarding ATCGTCGA, the binding signal turned out to be 0.0747 normalized occupancy.

Consider ACGTGGAA, for which the binding signal was 0.108 normalized occupancy.

On to CATGCCCG, for which the binding signal amounted to 0.0842 normalized occupancy.

On to GACCATGC, for which the binding signal was found to be 0.109 normalized occupancy.

As to ACATGCGT, the binding signal amounted to 0.127 normalized occupancy.

On to AACGCTGA, for which the binding signal came to 0.0816 normalized occupancy.

Take AGATTATC: the binding signal turned out to be 0.0807 normalized occupancy.

As to ATGTGTGA, the binding signal was found to be 0.102 normalized occupancy.

Take CCGTGAGG: the binding signal is 0.0784 normalized occupancy.

For TCACTGCA, the binding signal was 0.075 normalized occupancy.

Consider AAGTGATC, for which the binding signal was 0.0794 normalized occupancy.

As to AGAGGCAC, the binding signal turned out to be 0.0762 normalized occupancy.

For CCATATGG, the binding signal worked out at 0.123 normalized occupancy.

For the sequence GCATGTAA, the binding signal was found to be 0.0836 normalized occupancy.

TATGAATA: the binding signal is 0.0823 normalized occupancy.

As for AAGGTGTA, the binding signal was determined as 0.0773 normalized occupancy.

As for CAGCGCGC, the binding signal was 0.0795 normalized occupancy.

For the sequence GAACGCGA, the binding signal is 0.0778 normalized occupancy.

As for GCGACGCA, the binding signal stood at 0.0736 normalized occupancy.

For the sequence AACATCTG, the binding signal is 0.0767 normalized occupancy.

As for AAACACGC, the binding signal worked out at 0.0929 normalized occupancy.

In the case of GCGTGTAA, the binding signal is 0.0923 normalized occupancy.

With GCATATGC, the binding signal is 0.0998 normalized occupancy.

Turning to ACTTGACG, the binding signal worked out at 0.0741 normalized occupancy.

On to CAACATGA, for which the binding signal was 0.0936 normalized occupancy.

With AGCATAAC, the binding signal worked out at 0.0787 normalized occupancy.

With AACATGCG, the binding signal came out at 0.101 normalized occupancy.

Take CAACGCTA: the binding signal stood at 0.0734 normalized occupancy.

CCGCACGC: the binding signal is 0.0999 normalized occupancy.

With GAGGCAGA, the binding signal amounted to 0.0719 normalized occupancy.

Turning to ACGCGTGC, the binding signal came out at 0.13 normalized occupancy.

As to CTGAATCC, the binding signal amounted to 0.0737 normalized occupancy.

Regarding CGCATGCG, the binding signal turned out to be 0.133 normalized occupancy.

As for TCAACTAA, the binding signal worked out at 0.0725 normalized occupancy.

AATTTGGG: the binding signal amounted to 0.0765 normalized occupancy.

AGTCATGG: the binding signal is 0.0855 normalized occupancy.

CAACGTTC: the binding signal was 0.0755 normalized occupancy.

As to GTCGCGCA, the binding signal was 0.0729 normalized occupancy.

For AGTGTGGC, the binding signal is 0.0795 normalized occupancy.

With CATGCGAA, the binding signal worked out at 0.0898 normalized occupancy.

Consider GCACACGA, for which the binding signal turned out to be 0.0896 normalized occupancy.

In the case of CTTCTATC, the binding signal was 0.0768 normalized occupancy.

In the case of CAAAATGG, the binding signal was 0.0769 normalized occupancy.

Regarding CTCGCCTC, the binding signal worked out at 0.0748 normalized occupancy.

ATGGACGG: the binding signal was found to be 0.0788 normalized occupancy.

For CCATGGCG, the binding signal was 0.0768 normalized occupancy.

Regarding CACATACG, the binding signal came out at 0.0784 normalized occupancy.

As for CGTGTTAA, the binding signal is 0.0819 normalized occupancy.

CATGGGGG: the binding signal turned out to be 0.0995 normalized occupancy.

ATTCTATG: the binding signal was 0.0827 normalized occupancy.

As for GCGTGACC, the binding signal was 0.103 normalized occupancy.

AACATGGC: the binding signal is 0.0896 normalized occupancy.

Consider ATTCATGC, for which the binding signal came out at 0.0905 normalized occupancy.

For AATTCCGA, the binding signal was found to be 0.0729 normalized occupancy.

For AGAATGGC, the binding signal turned out to be 0.0756 normalized occupancy.

Take AGACACGC: the binding signal was found to be 0.0922 normalized occupancy.

Turning to CATGCATG, the binding signal was 0.121 normalized occupancy.

Turning to GCCACGCC, the binding signal stood at 0.0925 normalized occupancy.

For the sequence AATGAACC, the binding signal came out at 0.0718 normalized occupancy.

Take AGAGTGCA: the binding signal amounted to 0.0743 normalized occupancy.

As to GAACGTGC, the binding signal is 0.0931 normalized occupancy.

In the case of CTAACATC, the binding signal was 0.0796 normalized occupancy.

On to CTAATGTC, for which the binding signal amounted to 0.0828 normalized occupancy.

On to CCCAGTTA, for which the binding signal is 0.0735 normalized occupancy.

In the case of CCGTTCTC, the binding signal was 0.0814 normalized occupancy.

With CTTGTGTA, the binding signal was 0.0811 normalized occupancy.

GTACGGGA: the binding signal is 0.0747 normalized occupancy.

For the sequence CGTTATGA, the binding signal came to 0.0829 normalized occupancy.

Take TAATGCTA: the binding signal stood at 0.0758 normalized occupancy.

For ATGATAAA, the binding signal was determined as 0.0793 normalized occupancy.

AGATGCAT: the binding signal is 0.0784 normalized occupancy.

As to AAGCAACG, the binding signal is 0.0753 normalized occupancy.

In the case of GCGTGCAC, the binding signal was 0.109 normalized occupancy.

Take ATGTGCAC: the binding signal was determined as 0.0959 normalized occupancy.

For the sequence CACGGCAC, the binding signal came out at 0.078 normalized occupancy.

As to CCGTGTGA, the binding signal worked out at 0.0836 normalized occupancy.

For CACTTCGG, the binding signal worked out at 0.0755 normalized occupancy.

On to ACCCCCCA, for which the binding signal was found to be 0.0865 normalized occupancy.

AAGACAAG: the binding signal worked out at 0.0722 normalized occupancy.

CCGTGCCA: the binding signal stood at 0.0772 normalized occupancy.

In the case of AAGCATTG, the binding signal amounted to 0.0783 normalized occupancy.
